Bioassay records from PubChem BioAssay.
Rows were chosen to be rich in hits. Some 12% of all compounds tested hit in one or more screens of this group.
G9a block = qHTS Assay for Inhibitors of Histone Lysine Methyltransferase G9a; G9a H3K9 monomethylation, AlphaScreen, 2 h; Histone-lysine N-methyltransferase EHMT2 (Homo sapiens), Q96KQ7; Potency, µM (doses to about 102 µM), usual class: inhibitors; hit rate 8.8% among 350,000; note: nearly all actives have a fitted effect of over 75% in size
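Methyltransferase reactions run at room temperature for 2 h (20 nM enzyme, 500 nM biotin-H3K9 peptide, 20 uM SAM) after a 15 min compound preincubation; product detected by AlphaScreen beads and anti-H3K9me1 antibody.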
JMJD2A Tudor = qHTS Assay for Inhibitors of JMJD2A-Tudor Domain; Lysine-specific demethylase 4A (Homo sapiens), O75164; AlphaScreen JMJD2A-Tudor / H3K4me3 peptide binding; Potency, µM (titrated, usually from 114 µM), usual class: inhibitors; hit rate 4.4% among 390,000; AID 504339, 2011; note: nearly all actives have a fitted effect of over 50% in size
HP1b chromo inh = HTS for Inhibitors of HP1-beta Chromodomain Interactions with Methylated Histone Tails; Chromobox protein homolog 1 (Homo sapiens), P83916; AlphaScreen HP1-beta / biotin-H3K9me3 peptide binding; Potency, µM (doses to about 114 µM), actives largely listed as inhibitors; hit rate 0.56% among 390,000; AID 540317, 2011; note: nearly all actives have a fitted effect of over 70% in size
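AlphaScreen: HP1-beta (50 nM) preformed 30 min with biotin-H3(1-18)K9me3 peptide (50 nM) in PBS pH 7.4, 0.01% Tween-20. Compound added for 30 min at RT, then streptavidin donor/nickel chelate acceptor beads (10 ug/mL) for 30 min.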
Sfp inh = qHTS Assay for Inhibitors of Bacillus subtilis Sfp phosphopantetheinyl transferase (PPTase); 4'-phosphopantetheinyl transferase ffp (Bacillus subtilis), Q9F4F7; Biochemical Sfp PPTase activity, qHTS; Potency, µM, usual class: inhibitors; hit rate 3.5% among 310,000;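 note: the enzyme is Sfp with the accession as filed and its product quenches rhodamine fluorescence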
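After 15 min at room temperature with compound, 15 nM Sfp received 5 uM rhodamine-CoA plus 12.5 uM BHQ-2-ybbR (50 mM Hepes pH 7.6, 10 mM MgCl2). Rate came from the fluorescence difference over 30 min, ex 525/em 598 nm.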
BAZ2B inh = qHTS Assay for Inhibitors of BAZ2B; Bromodomain adjacent to zinc finger domain protein 2B (Homo sapiens), Q9UIF8; AlphaScreen BAZ2B-H3K14Ac peptide displacement; Potency, µM (titrated, usually from 114 µM), hits mostly inhibitors; hit rate 4.4% among 360,000; AID 504333, 2011; note: nearly all actives have a fitted effect of over 60% in size
Target sequence (Q9UIF8 whole entry, looked up, the tested form may be a part): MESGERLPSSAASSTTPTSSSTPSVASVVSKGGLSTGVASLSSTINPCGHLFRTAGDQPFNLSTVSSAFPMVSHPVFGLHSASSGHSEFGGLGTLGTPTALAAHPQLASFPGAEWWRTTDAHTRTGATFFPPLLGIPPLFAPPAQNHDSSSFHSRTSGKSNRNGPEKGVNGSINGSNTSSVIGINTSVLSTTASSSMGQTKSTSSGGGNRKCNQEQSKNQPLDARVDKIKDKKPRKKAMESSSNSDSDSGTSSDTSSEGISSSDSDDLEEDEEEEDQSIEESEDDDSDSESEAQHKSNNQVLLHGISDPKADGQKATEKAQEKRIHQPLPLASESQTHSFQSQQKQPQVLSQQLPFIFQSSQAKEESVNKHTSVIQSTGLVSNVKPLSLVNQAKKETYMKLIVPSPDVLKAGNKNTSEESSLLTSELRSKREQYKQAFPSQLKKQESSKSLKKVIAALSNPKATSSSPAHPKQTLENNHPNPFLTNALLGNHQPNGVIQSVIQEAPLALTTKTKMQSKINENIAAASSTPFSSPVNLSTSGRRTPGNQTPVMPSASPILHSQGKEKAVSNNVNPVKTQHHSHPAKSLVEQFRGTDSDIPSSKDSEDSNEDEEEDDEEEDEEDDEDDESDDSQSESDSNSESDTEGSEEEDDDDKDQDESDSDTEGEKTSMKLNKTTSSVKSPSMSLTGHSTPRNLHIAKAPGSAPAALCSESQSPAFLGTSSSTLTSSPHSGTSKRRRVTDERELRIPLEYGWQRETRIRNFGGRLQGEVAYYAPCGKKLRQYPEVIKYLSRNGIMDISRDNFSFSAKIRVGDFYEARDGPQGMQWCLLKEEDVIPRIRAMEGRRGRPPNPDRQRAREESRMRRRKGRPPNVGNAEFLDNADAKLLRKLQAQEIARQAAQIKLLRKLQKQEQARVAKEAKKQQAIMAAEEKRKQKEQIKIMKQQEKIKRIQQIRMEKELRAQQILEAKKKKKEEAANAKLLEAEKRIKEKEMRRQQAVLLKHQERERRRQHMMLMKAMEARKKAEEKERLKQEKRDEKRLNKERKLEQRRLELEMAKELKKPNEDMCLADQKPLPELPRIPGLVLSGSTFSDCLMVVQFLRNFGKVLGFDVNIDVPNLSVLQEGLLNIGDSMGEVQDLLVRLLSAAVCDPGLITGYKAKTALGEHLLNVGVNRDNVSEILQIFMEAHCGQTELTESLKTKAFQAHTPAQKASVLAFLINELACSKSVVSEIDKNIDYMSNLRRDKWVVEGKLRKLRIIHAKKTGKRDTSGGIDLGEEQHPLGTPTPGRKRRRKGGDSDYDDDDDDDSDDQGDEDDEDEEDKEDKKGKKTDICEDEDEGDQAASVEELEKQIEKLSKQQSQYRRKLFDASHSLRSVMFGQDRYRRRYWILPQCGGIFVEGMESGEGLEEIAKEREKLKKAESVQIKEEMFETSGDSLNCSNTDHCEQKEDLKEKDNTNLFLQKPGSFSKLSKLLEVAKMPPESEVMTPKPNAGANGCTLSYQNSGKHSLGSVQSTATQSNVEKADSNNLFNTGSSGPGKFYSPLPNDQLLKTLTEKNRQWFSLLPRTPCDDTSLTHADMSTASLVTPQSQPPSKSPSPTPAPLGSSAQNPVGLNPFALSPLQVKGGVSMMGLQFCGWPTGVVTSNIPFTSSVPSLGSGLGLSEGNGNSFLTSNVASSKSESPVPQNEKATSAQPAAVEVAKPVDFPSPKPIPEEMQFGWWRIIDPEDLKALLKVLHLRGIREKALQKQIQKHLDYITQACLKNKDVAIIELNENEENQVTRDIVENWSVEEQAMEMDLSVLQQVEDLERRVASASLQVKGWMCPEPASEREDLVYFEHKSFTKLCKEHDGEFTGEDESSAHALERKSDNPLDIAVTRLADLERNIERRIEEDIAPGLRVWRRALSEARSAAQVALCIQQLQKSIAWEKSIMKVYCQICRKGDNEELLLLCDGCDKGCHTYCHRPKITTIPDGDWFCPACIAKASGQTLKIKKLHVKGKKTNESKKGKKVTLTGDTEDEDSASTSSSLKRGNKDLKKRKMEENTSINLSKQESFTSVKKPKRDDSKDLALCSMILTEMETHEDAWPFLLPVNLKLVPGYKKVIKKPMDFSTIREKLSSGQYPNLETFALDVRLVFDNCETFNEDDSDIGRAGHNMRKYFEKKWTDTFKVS
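Complex of BAZ2B and biotin-H3K14Ac (50 nM apiece) forms over 30 min at RT, then faces library compounds up to 110 uM for another 30 min; AlphaScreen beads added, 20 min dark incubation, luminescence read.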
Each line names hits and unclear results; the compound was inactive in the other large screens. Calls come from the whole dose curve; as a rule, active = well fitted curve in the direction sought with a large enough effect; inconclusive = small, poorly fitted or top-dose-only effect, or another doubt; inactive = no such curve, though single readings can be large; an effect the other way counts as inactive or inconclusive.

CCOc1cc(/C=C2/C(=O)ON=C2C)ccc1OCc1ccc(F)cc1	G9a block inconclusive, Sfp inh 50µM
COC1CCCN(Cc2c(C(=O)N3CCN(C4CCCCC4)CC3)nc3ccccn23)C1 (centres undefined)	G9a block 79µM, BAZ2B inh inconclusive
CC(=O)c1cccc(Nc2nc(-c3ccccc3)nc3ccccc23)c1	G9a block 50µM
C#CCOCCOCCOCCNc1nc(N2CCN(C(=O)[C@H](CCCCN)n3cc([C@@H](N)CC(C)C)nn3)CC2)nc(N2CCN(C(=O)[C@H](Cc3cc4ccccc4[nH]3)n3cc([C@@H](N)Cc4ccc(O)cc4)nn3)CC2)n1	JMJD2A Tudor 18µM
O=C1/C(=C/c2ccco2)Oc2c1ccc(O)c2CN1CCCCC1	G9a block inconclusive, Sfp inh inconclusive, BAZ2B inh inconclusive
Cc1cc(C(=O)N/N=C/c2cc(Cl)cc([N+](=O)[O-])c2O)n[nH]1	JMJD2A Tudor inconclusive, BAZ2B inh 50.1µM (no result: G9a block)
Cc1ccccc1-c1nc(Nc2ccncc2)c2ccccc2n1	none (no result: JMJD2A Tudor, HP1b chromo inh, BAZ2B inh)
CCc1ccccc1-n1nnc(-c2nsc(NC(=O)c3ccc(C)c(C)c3)n2)c1C	none (no result: Sfp inh)
N#Cc1ccccc1OCC(=O)Nc1ccc(N2CCOCC2)cc1N1CCOCC1	none (no result: Sfp inh)
O=S(=O)(NCCN1CCOCC1)c1ccc(F)c(Cl)c1	JMJD2A Tudor 14µM
Cc1ccc(CN2C(=O)C[C@@H](NS(=O)(=O)c3ccc4ccccc4c3)C/C=C\C2c2ccc(C)cc2)cc1 (some centres undefined)	G9a block 6.31µM (no result: JMJD2A Tudor, HP1b chromo inh, BAZ2B inh)
COc1ccccc1N1CCN(CC(=O)c2ccc3ccn(C(C)=O)c3c2)CC1	G9a block 11µM, Sfp inh inconclusive
[O-]/C(=C(\C(=S)NCc1ccc2c(c1)OCO2)[n+]1ccccc1)c1ccc(Cl)s1	G9a block 28.2µM, Sfp inh 39.8µM, BAZ2B inh 44.7µM
Brc1ccc(OCc2nc(-c3ccccn3)n[nH]2)cc1	JMJD2A Tudor 40µM, BAZ2B inh 28µM
COc1cc(Br)cc(/C=N/NC(=O)Cc2ccc(C(F)(F)F)cc2[N+](=O)[O-])c1O	JMJD2A Tudor 89µM, Sfp inh inconclusive
CCOC(=O)Cn1c(=O)cc(C(F)(F)C(F)(F)F)c2c(C)nn(CC)c21	none (no result: Sfp inh)
Cc1ccc(-c2csc(NC(=S)NC(=O)/C=C/c3ccco3)n2)cc1	BAZ2B inh inconclusive
COc1cccc(NC(=O)c2nc(SC)ncc2Cl)c1	none
O=C(COc1ccccc1Cl)NCc1ccco1	none
Cc1cc(C=C2C(=O)c3ccccc3C2=O)c(C)n1C	G9a block 40µM
N#C/C(=C\c1ccc(O)cc1)C(=O)NCc1ccccc1	none
CCc1nn(CC(=O)NCc2cccc(OC)c2)c(=O)c2cc3cc(F)ccc3n12	G9a block inconclusive (no result: Sfp inh)
O=C(c1cnc2c(c1)COc1ccccc1-2)c1ccccc1O	G9a block inconclusive, JMJD2A Tudor inconclusive, BAZ2B inh inconclusive (no result: Sfp inh)
CCn1c(SC)nnc1C1CCN(S(=O)(=O)c2ccc(OC)cc2)CC1	none
CN(C)c1ccc(S(=O)(=O)NCC(=O)NCc2ccccc2)cc1[N+](=O)[O-]	G9a block 44.7µM, JMJD2A Tudor inconclusive, BAZ2B inh inconclusive
CCN1C(=O)[C@H]2[C@H]3[C@H](O)[C@H](O)C/C(=N/O[C@@H](C)c4cc(-c5c(C)cc(C)cc5C)no4)[C@@H]3CC[C@@H]2C1=O	none (no result: G9a block, JMJD2A Tudor, HP1b chromo inh, BAZ2B inh)
Cc1c(C(=O)N2CCC(C)CC2)c(S(=O)(=O)NCc2ccc(Cl)cc2)c(C)n1C	BAZ2B inh inconclusive (no result: Sfp inh)
OC(COc1ccccc1F)CN1CCC(Cc2ccccc2)CC1 (centres undefined)	none (no result: G9a block)
CCOC(=O)c1c(N)sc(C(=O)Nc2ccccc2F)c1C	none
CCOC(=O)C1=NN(c2ccccc2)C(=O)/C1=C\c1ccc(N(C)C)cc1	G9a block inconclusive, JMJD2A Tudor 8.91µM, HP1b chromo inh 5.62µM, BAZ2B inh 10µM
CC(NC(=O)C12CC3CC(CC(C3)C1)C2)C(=O)N/N=C/C1=C(N2CCOCC2)C(=C\c2cccc([N+](=O)[O-])c2)/CC1 (centres undefined)	JMJD2A Tudor inconclusive
O=C(NCC(c1cccs1)N1CCOCC1)c1ccc(Cl)nc1 (centres undefined)	none (no result: Sfp inh)
COc1ccc(S(=O)(=O)Nc2ccccc2C(=O)N2CCCCC2)cc1C	none (no result: G9a block)
COc1cccc(N2CC(NC(=O)c3cc(Cl)ccc3OC)CC2=O)c1 (centres undefined)	none (no result: Sfp inh)
Cc1cc(SCC(=O)N/N=C/c2ccc(O)c(O)c2O)c(C)cc1Br	G9a block inconclusive, JMJD2A Tudor 50.1µM, HP1b chromo inh inconclusive, Sfp inh 10µM
CC1(C)Cc2c(c(N3CCOCC3)nc3sc4c(NCc5ccccc5)nnnc4c23)CS1	none
CCN(Cc1ccccc1)C(=O)C1CCN(CC2CC=CCC2)CC1 (centres undefined)	G9a block 7.9µM, JMJD2A Tudor 3.2µM, HP1b chromo inh inconclusive, BAZ2B inh inconclusive
COc1nccnc1NS(=O)(=O)c1ccc(NC(=S)NC(=O)c2cccnc2)cc1	G9a block 50µM, Sfp inh inconclusive, BAZ2B inh inconclusive
Cc1nc(SCC(=O)Nc2cc(Cl)ccc2[N+](=O)[O-])nc(C)c1C	G9a block inconclusive, JMJD2A Tudor inconclusive, HP1b chromo inh inconclusive, BAZ2B inh 40µM
O=C(Cn1cnc([N+](=O)[O-])n1)N/N=C/c1ccc(O)cc1O	JMJD2A Tudor 63µM, BAZ2B inh 28µM
CCC(C)c1ccc(NC(=S)Nc2ccc(OC)cc2C)cc1 (centres undefined)	G9a block 4.47µM
O=C(c1ccccc1F)N1CCN(CC2CC3C=CC2C3)CC1 (centres undefined)	G9a block inconclusive, JMJD2A Tudor 3.98µM, HP1b chromo inh inconclusive, BAZ2B inh 56.2µM
Nc1nnc(SCC(=O)c2ccc([N+](=O)[O-])cc2)s1	G9a block inconclusive
O=C1OC(c2ccccc2)=C/C1=C\N1CCOCC1	G9a block 8.91µM, JMJD2A Tudor inconclusive, Sfp inh inconclusive
O=C(c1ccccc1)c1coc2ccc(O)c(CN3CCOCC3)c12	none
